Test results taken from PubChem BioAssay (EPA / NIEHS).
Active and inactive are the calls of the source. How the source made its calls: active means hit-call score of the fitted dose curve at least 0.9, where 1 is the maximum; inactive means score below 0.9.

test: ATG_TCF_b_cat_CIS: Attagene CIS-FACTORIAL HepG2 Assay for human T-Cell-Factor with beta-catenin (TCF/b-cat) (AID 2282965); conditions: HepG2 TCF/beta-catenin cis-reporter transcription, actives raise or lower the signal
In short: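 Cells of the HepG2 line carry transiently transfected reporter units whose promoters respond to endogenous factors. Twenty-four hours post-dosing, reporter mRNA induction is measured by fluorescent RT-PCR and capillary electrophoresis, with DMSO as baseline.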

| Structure (SMILES) | outcome | AC50 |
| --- | --- | --- |
| O=C1C(Cl)=C(Cl)C(=O)C(Cl)=C1Cl | inactive | – |
| N#CCCCCC#N | inactive | – |
| CC1CCC(=O)O1 (stereo not drawn) | inactive | – |
| COc1cc(OC)c(OC)cc1C=O | inactive | – |
| CC(C)(c1cc(Cl)c(O)c(Cl)c1)c1cc(Cl)c(O)c(Cl)c1 | – | 33.4 µM (active) |
| [N-]=[N+]=CC(=O)OC[C@H](N)C(=O)O | inactive | – |
| COCC(=O)N(c1c(C)cccc1C)N1CCOC1=O | inactive | – |
| CC(C)CCCCCCCOP(=O)(Oc1ccccc1)Oc1ccccc1 | inactive | – |
| C=COCCCl | inactive | – |
| C=CCN(CC=C)C(=O)C(Cl)Cl | inactive | – |
| CC[N+](=O)[O-] | inactive | – |
| CC(Cc1ccc(C(C)(C)C)cc1)CN1C[C@@H](C)O[C@@H](C)C1 (stereo partly drawn) | inactive | – |
| [Cl-].[Cl-].[Cl-].[Yb+3] | inactive | – |
| CCOC(=O)N(C)N=O | inactive | – |
| O=CNC(N1CCN(C(NC=O)C(Cl)(Cl)Cl)CC1)C(Cl)(Cl)Cl (stereo not drawn) | inactive | – |
| CCC[N+](=O)[O-] | inactive | – |
| CC(C)(O)C#N | inactive | – |
| CC(C)C#N | inactive | – |
| c1ccc(Nc2ccc3ccccc3c2)cc1 | inactive | – |
| Cc1ccc(OP(=O)(Oc2ccc(C)cc2)Oc2ccc(C)cc2)cc1 (tested in a mixture with another compound) | inactive | – |
| ClC1=C(Cl)[C@]2(Cl)[C@@H]3[C@@H](Cl)[C@H](Cl)C[C@@H]3[C@@]1(Cl)C2(Cl)Cl | inactive | – |
| CC(=O)/C=C/c1ccccc1 | inactive | – |
| c1ccc(P(c2ccccc2)c2ccccc2)cc1 | – | 158 µM (active) |
| CCN(CC)C(=S)S | inactive | – |
| N#Cc1cccc(C#N)c1 | inactive | – |
| N#CC(c1ccccc1)c1ccccc1 | inactive | – |

test: ATG_TAL_CIS: Attagene CIS-FACTORIAL HepG2 Assay for human TAL Basal Promoter (AID 2282966); conditions: HepG2 Attagene cis-factorial TAL promoter reporter; actives raise or lower the signal;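 further: background control endpoint measuring basal TAL promoter reporter mRNA not a specific factor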
In short: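 HepG2, transient MRTU transfection, 24 h compound exposure; RNA → oligo(dT) RT → PCR → 6-FAM primer extension → HpaI digest → CE fluorescence. Bidirectional curve fit vs DMSO. Background-control readout.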

| Structure (SMILES) | outcome | AC50 |
| --- | --- | --- |
| O=C1C(Cl)=C(Cl)C(=O)C(Cl)=C1Cl | inactive | – |
| N#CCCCCC#N | inactive | – |
| CC1CCC(=O)O1 (stereo not drawn) | inactive | – |
| COc1cc(OC)c(OC)cc1C=O | inactive | – |
| CC(C)c1ccc(O)cc1 | inactive | – |
| C[N+](C)(C)CC(=O)[O-] | inactive | – |
| CC(C)(c1cc(Cl)c(O)c(Cl)c1)c1cc(Cl)c(O)c(Cl)c1 | inactive | – |
| O=C(NCNC(=O)NC1C(=O)NC(=O)N1CO)NC1C(=O)NC(=O)N1CO (stereo not drawn) | inactive | – |
| [N-]=[N+]=CC(=O)OC[C@H](N)C(=O)O | inactive | – |
| COCC(=O)N(c1c(C)cccc1C)N1CCOC1=O | inactive | – |
| CC(C)CCCCCCCOP(=O)(Oc1ccccc1)Oc1ccccc1 | inactive | – |
| CCC1CCC(=O)O1 (stereo not drawn) | inactive | – |
| C=COCCCl | inactive | – |
| C=CCN(CC=C)C(=O)C(Cl)Cl | inactive | – |
| CC[N+](=O)[O-] | inactive | – |
| CC(Cc1ccc(C(C)(C)C)cc1)CN1C[C@@H](C)O[C@@H](C)C1 (stereo partly drawn) | inactive | – |
| [Cl-].[Cl-].[Cl-].[Yb+3] | inactive | – |
| CCOC(=O)N(C)N=O | inactive | – |
| O=CNC(N1CCN(C(NC=O)C(Cl)(Cl)Cl)CC1)C(Cl)(Cl)Cl (stereo not drawn) | inactive | – |
| CCC[N+](=O)[O-] | inactive | – |

| Structure (SMILES) | outcome | AC50 |
| --- | --- | --- |
| CC(C)(O)C#N | inactive | – |
| CC(C)C#N | inactive | – |
| S=c1[nH]c2ccccc2[nH]1 | inactive | – |
| CCCCCc1cc(O)cc(O)c1 | – | 100 µM (active) |
| c1ccc(Nc2ccc3ccccc3c2)cc1 | inactive | – |
| CSc1nc(N=[N+]=[N-])nc(NC(C)C)n1 | inactive | – |
| CC=Cc1ccc2c(c1)OCO2 | inactive | – |
| Cc1ccc(OP(=O)(Oc2ccc(C)cc2)Oc2ccc(C)cc2)cc1 (tested in a mixture with another compound) | inactive | – |
| ClC1=C(Cl)[C@]2(Cl)[C@@H]3[C@@H](Cl)[C@H](Cl)C[C@@H]3[C@@]1(Cl)C2(Cl)Cl | inactive | – |
| O=S(=O)(c1ccccc1)c1ccccc1 | inactive | – |
| CCC(C)c1cc(C(C)(C)C)cc(-n2nc3ccccc3n2)c1O (stereo not drawn) | inactive | – |
| CC1(C)C(=O)NC(=O)NC1=O | inactive | – |
| CC(=O)/C=C/c1ccccc1 | inactive | – |
| c1ccc(P(c2ccccc2)c2ccccc2)cc1 | inactive | – |
| CCOC(=O)COc1ccc(Cl)cc1Cl | inactive | – |
| CCN(CC)C(=S)S | inactive | – |
| N#Cc1cccc(C#N)c1 | inactive | – |
| O=C1Nc2ccc(Cl)cc2C(c2ccccc2)=NC1O (stereo not drawn) | inactive | – |
| N#CC(c1ccccc1)c1ccccc1 | inactive | – |
| C[N+](C)=CCl | inactive | – |

test: ATG_TGFb_CIS: Attagene CIS-FACTORIAL HepG2 Assay for human Transforming Growth Factor (TGF) (AID 2282967); conditions: HepG2 Attagene CIS TGFb reporter, mRNA transcription; actives raise or lower the signal
In short: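 Transient MRTU transfection of HepG2 (FuGene 6). Dose 24 h. TriZol RNA, oligo(dT) RT, PCR, 6-FAM primer extension, HpaI cut, CE. Bidirectional fit, DMSO = baseline.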

| Structure (SMILES) | outcome | AC50 |
| --- | --- | --- |
| N#CCCCCC#N | inactive | – |
| CC1CCC(=O)O1 (stereo not drawn) | inactive | – |
| CC(C)c1ccc(O)cc1 | inactive | – |
| C[N+](C)(C)CC(=O)[O-] | inactive | – |
| CC(C)(c1cc(Cl)c(O)c(Cl)c1)c1cc(Cl)c(O)c(Cl)c1 | inactive | – |
| O=C(NCNC(=O)NC1C(=O)NC(=O)N1CO)NC1C(=O)NC(=O)N1CO (stereo not drawn) | – | 100 µM (active) |
| [N-]=[N+]=CC(=O)OC[C@H](N)C(=O)O | inactive | – |
| CC(C)CCCCCCCOP(=O)(Oc1ccccc1)Oc1ccccc1 | inactive | – |
| CCC1CCC(=O)O1 (stereo not drawn) | inactive | – |
| CC[N+](=O)[O-] | inactive | – |
| CC(Cc1ccc(C(C)(C)C)cc1)CN1C[C@@H](C)O[C@@H](C)C1 (stereo partly drawn) | inactive | – |
| CCOC(=O)N(C)N=O | inactive | – |
| O=CNC(N1CCN(C(NC=O)C(Cl)(Cl)Cl)CC1)C(Cl)(Cl)Cl (stereo not drawn) | inactive | – |
| CCC[N+](=O)[O-] | inactive | – |
| CC(C)(O)C#N | inactive | – |
| S=c1[nH]c2ccccc2[nH]1 | inactive | – |
| c1ccc(Nc2ccc3ccccc3c2)cc1 | inactive | – |
| CSc1nc(N=[N+]=[N-])nc(NC(C)C)n1 | inactive | – |
| CC=Cc1ccc2c(c1)OCO2 | – | 0.0749 µM (active) |
| CC1(C)C(=O)NC(=O)NC1=O | inactive | – |
| CC(=O)/C=C/c1ccccc1 | inactive | – |
| c1ccc(P(c2ccccc2)c2ccccc2)cc1 | inactive | – |
| CCOC(=O)COc1ccc(Cl)cc1Cl | inactive | – |
| CCN(CC)C(=S)S | inactive | – |
| N#Cc1cccc(C#N)c1 | inactive | – |
| N#CC(c1ccccc1)c1ccccc1 | inactive | – |
| C[N+](C)=CCl | inactive | – |
